The values that follow come from the supplement of paper PMC3334620.

In all, about 33,000 sequences were measured (“E-score (-0.5 to 0.5)”: median about -0.0014, highest 2% from about 0.25 on). The full list was thinned out, with the highest values kept by preference.

This test has as its target T1, Cad1 (UniProt P24813).
T1 sequence: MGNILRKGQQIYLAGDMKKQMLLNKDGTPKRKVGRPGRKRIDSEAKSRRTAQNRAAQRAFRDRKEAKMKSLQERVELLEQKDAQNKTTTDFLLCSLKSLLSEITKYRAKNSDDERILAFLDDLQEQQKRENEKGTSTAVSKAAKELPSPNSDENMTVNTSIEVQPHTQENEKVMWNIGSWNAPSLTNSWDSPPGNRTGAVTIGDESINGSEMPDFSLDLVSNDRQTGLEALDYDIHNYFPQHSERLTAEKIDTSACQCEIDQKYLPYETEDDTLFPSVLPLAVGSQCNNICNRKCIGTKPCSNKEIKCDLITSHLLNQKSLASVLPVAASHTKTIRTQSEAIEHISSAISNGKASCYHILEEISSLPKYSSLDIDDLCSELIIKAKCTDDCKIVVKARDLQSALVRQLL
The experiment in a line: PBM E-score (8-mer binding enrichment) (E-score (-0.5 to 0.5)); higher = stronger / more preferred TF binding. The note with it: protein concentration: 100 nM; construct: GST-full length. As for the experimental part:
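Universal 'all 10-mer' protein binding microarrays (Agilent AMADID 015681) probed with GST-tagged S. cerevisiae TFs (full-length or DBD) made by in vitro transcription/translation (PURExpress), about 100-200 nM. Bound TF was detected with fluorescent anti-GST. Each ungapped 8-mer (which stands for itself and its reverse complement) is scored by the PBM enrichment score (E-score), a modified Wilcoxon-Mann-Whitney statistic from -0.5 to +0.5, computed with the Universal PBM Analysis Suite. Scale: above 0.35 generally sequence-specific binding.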
In the case of CTAATATA, the “PBM E-score” value was determined as 0.239. In the case of AATTATTA it was 0.249. In the case of CAAATGGG it was 0.0861.

On to AATCGATG, for which the “PBM E-score” value was found to be 0.271. In the case of AGGTACCC it was -0.138; in that of ATTTGAAA, 0.251. In the case of AGATCGAC it was 0.0578; in that of GTACATAA, 0.0232.

Regarding GTATCTTA, the “PBM E-score” value was 0.287.

Regarding CTCACTGA, the “PBM E-score” value was -0.0364. For ACACGCGA the value was 0.143; for AATTAGAC, 0.0936; for CATGCATC, 0.148. In the case of AAATTATC it was 0.246.

Take CCCCTATA: the “PBM E-score” value is -0.144. In the case of GCGCTTAA it was 0.106; in that of ACGGAACC, 0.218.

For the sequence CTGGCCAC, the “PBM E-score” value was 0.00652. For AATACTAT the value was -0.0768; for CGACCCGC, 0.0365; for GCATAGAA, 0.0802. In the case of ACATGGAT it was 0.0578; in that of ACCCACTA, 0.107.

On to CGCGAAGA, for which the “PBM E-score” value stood at 0.273. For CGCGCAGA the value was 0.287; for ATAAGCGC, 0.139; for CAGACCCA, -0.175. For CAGTAGTC the value was -0.207; for GTAGGAGA, -0.124. Turning to CGGGGGCC, the “PBM E-score” value is -0.42. For ATCAGCAC, the “PBM E-score” value was 0.0147.

Turning to AATAAGAG, the “PBM E-score” value turned out to be 0.0662. For AAGCCGGT the value was -0.024; for CAATATAA, 0.283; for ATTATTTG, 0.175. For CACGCTCA the value was 0.261; for AGTAATCA, 0.297. As for TGCATACA, the “PBM E-score” value was 0.0433.

In the case of CCTGGAAA, the “PBM E-score” value was -0.0814. In the case of CCGATGGC it was -0.118. In the case of ACGAATTA it was 0.0763. In the case of CACCATCA it was 0.0657; in that of ATACACTA, 0.205.

In the case of ATAAGCAC, the “PBM E-score” value worked out at 0.208. For ATCAGCAT the value was 0.192; for ATAATGAA, 0.166. For CGTAACAC the value was 0.124. In the case of ATGACAAA it was 0.414; in that of AATTACTC, 0.239; in that of GCACAAAA, 0.18.

Take ATAACAAA: the “PBM E-score” value worked out at 0.312. For GATTGTAC the value was -0.082; for CAATAACA, -0.0158; for AAACTCAT, 0.253.

In the case of AAGCACAG, the “PBM E-score” value was 0.0641. In the case of GTACTAAA it was 0.054. With AGAGCCGG, the “PBM E-score” value was determined as -0.167. In the case of AATATGTA it was 0.206; in that of CCACTATC, -0.0188.

For ATTAGTGC, the “PBM E-score” value was 0.353. Consider ACATCATA, for which the “PBM E-score” value stood at 0.105. As to AACGCACC, the “PBM E-score” value amounted to -0.0282. In the case of ACATAACC it was -0.0477; in that of CTCAGCAA, 0.106; in that of GCATTTAA, 0.0157. In the case of AAGCACAC it was -0.0239.

Regarding AATCGACC, the “PBM E-score” value was -0.051. In the case of ACCAGAGG it was -0.164; in that of CCGCGCTC, 0.097; in that of TATCATGA, 0.16. In the case of CTCACCGA it was -0.12; in that of AGCGAACA, 0.195.

For the sequence AATATTGC, the “PBM E-score” value is 0.294. For AATGGTGC the value was -0.131; for CCTGATCG, -0.0975; for ATGTCTGA, 0.129.

For the sequence ACCTAATC, the “PBM E-score” value stood at 0.259. As for CCTCCAGA, the “PBM E-score” value came out at -0.208. For ATTAGAGC the value was 0.041. For AGCGCTGA the value was 0.258; for AATTAATG, 0.242; for ACGAAAGC, 0.00748.

As to CTGTCCGA, the “PBM E-score” value is 0.189. For AAGTCTAG the value was -0.155; for CAACGATA, 0.174.

With CCAATTGG, the “PBM E-score” value was found to be 0.263.

For the sequence CTGGAATC, the “PBM E-score” value was found to be -0.0416. For GATACCCA the value was 0.122. For the sequence ACAACCAT, the “PBM E-score” value amounted to 0.281. For AGGCCAAT the value was -0.0024. AAGTTGAG: the “PBM E-score” value is 0.0317. For GAGACGTA the value was -0.0175. In the case of GTAAGGAC it was -0.19; in that of AGTCCAGC, -0.112.
